Sampled rows, rich in hits. Any-hit rate of the full collection: about 4%.
esBAF inh: blocks esBAF chromatin remodeling in mouse ES cells; Bmi1-luciferase knock-in reporter, 24 h; 100% = twice the neutral-well signal; reporter increase, % at 12.5 µM; 350,000 tested, 2% active; AID 602393; in the data active = activation above about 40%; inconclusive = no clear call, values can overlap the other calls;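 also: a rise in the Bmi1 reporter signal indicates esBAF inhibition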
LMP1 NFkB inh: reduces LMP1-driven NF-kappaB luciferase signal | LMP1-induced NF-kappaB luciferase reporter cells, luminescence | inhibition, % at 12.5 µM | 350,000 tested, 0.69% active | AID 504558; in the data active = inhibition above about 41%; inconclusive = no clear call, values can overlap the other calls
MITF TRPM1 HTS: MITF TRPM1 promoter activation in melanoma cells; SK-MEL-5 TRPM1-promoter luciferase, 24 h; % of positive control, neutral wells = 0; 300,000 tested, 0.75% active; activation, % at 12.5 µM;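 active = mean activation of at least 80% with every replicate also reaching 80%; inconclusive = mean reaches 80% but some replicate falls short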
Wnt act: activates Wnt/beta-catenin signaling in a reporter cell assay; AID 743398; activation, % at 9.35 µM; activator, plate reader; 300,000 tested, 1.2% active; in the data active = activation above about 30%, passing the limit was not always enough; inconclusive = no clear call, values can overlap the other calls
Statin myotox sup: suppression of simvastatin myotoxicity; C2C12 myotubes + simvastatin, ATP luminescence, 48 h; scaled: DMSO 0, geranylgeraniol control 100; rescue of ATP level, % at 7.49 µM; 330,000 tested, 0.78% active; AID 602340;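 active = mean ATP rescue above about 67%, or every replicate alone reaching that limit, limit read from the data, passing the limit was not always enough; inconclusive = no clear call, values can overlap the other calls; inactive = mean under the limit and some replicate under it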;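 also: myotubes were challenged with 10 µM simvastatin during compound exposure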
TRPM1 prom inh: reduces MITF-dependent TRPM1 promoter luciferase signal; AID 488899; SK-MEL-5 TRPM1 promoter luciferase, 24 h; inhibition, % at 12.5 µM; 330,000 tested, 0.83% active;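 active = mean inhibition across replicates of 60% or more, whatever share of single replicates reaches that level; inconclusive = some that reach 60%, reason not given; inactive = mean inhibition across replicates below 60%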
Hits are given with their value; 0 = inactive; ? = inconclusive; - = not tested or not shown; ! = not active in a repeat.

SMILES	esBAF inh	LMP1 NFkB inh	MITF TRPM1 HTS	Wnt act	Statin myotox sup	TRPM1 prom inh
Cc1nc(-c2cccs2)ccc1C(=O)O	0	0	0	0	0	0
CC(C)(C)c1ccc(-c2cc(-c3ccccc3O)[nH]n2)cc1	0	0	0	0	0	0
COc1cccc2c1C(=O)c1c(O)c3c(c(O)c1C2=O)C[C@@](O)(C(=O)CO)C[C@@H]3O[C@H]1C[C@H](N)[C@@H](O)[C@H](C)O1	0	76	0	-	0	83
Cc1nc2ccccn2c1CN(C)C(=O)C1CCC(=O)N(CCc2cccc(F)c2)C1 (configuration not stated)	0	0	0	0	0	0
Cn1c(-c2ccccc2)cnc1SCC(=O)N1CCCCC1	0	66	0	-	0	0
CCOC(=O)C1(CCc2ccccc2)CCN(C(=O)CCc2cnn(C)c2)CC1	0	0	0	0	0	0
O=C(Cc1ccc(Cl)cc1)NNC(=O)C(=O)NC1CCCCC1	0	0	0	0	0	0
O=c1c([N+](=O)[O-])cn(Cc2ccccc2)c(=O)n1Cc1ccccc1	0	68	0	0	0	0
CN1CCSc2ccc(C(=O)Nc3ccc(Cl)cc3)cc21	-	0	?	37	-	0
Cc1cc(NC(=O)c2ccccc2)ncc1NC(=O)c1ccco1	-	0	0	38	-	0
O=C(CC(=O)NCCc1ccccc1)NCCc1ccccc1	0	0	0	0	0	0
CCN(CC)C(=O)c1ccc2nc([C@H]3C[C@H](O)[C@@H](CO)O3)[nH]c2c1	0	-	-	0	0	-
CCOC(=O)c1c(C)[nH]c(C(=O)N/N=C/c2ccc(OC)c(OC)c2)c1C	0	0	0	0	0	0
Cc1cccc(C(=O)N2CCC(c3nc(-c4ccc(S(=O)(=O)N5CCOCC5)cc4)no3)CC2)c1	-	0	0	?	-	0
Cc1ccc(C(=O)N/N=C\C=C\c2ccccc2[N+](=O)[O-])cn1	-	0	0	0	-	0
Fc1cccc(-c2csc(-c3ccno3)n2)c1	-	0	0	0	-	0
CCCCn1c(SCC2CCCCO2)nc2cc(S(N)(=O)=O)ccc21 (configuration not stated)	-	0	0	40.4	-	0
CC(=O)Oc1oc(-c2ccccc2)nc1C=Nc1ccc(N(C)C)cc1	0	0	-	0	0	0
COc1ccc(NC(=O)c2ccc(-c3ccccc3)cc2)cc1S(=O)(=O)N1CCOCC1	-	51	0	0	-	0
Cc1cc(N2CCOCC2)nc2ccc(Cl)cc12	57	0	?	0	0	0
O=C(CNc1ccc2ccccc2c1)N/N=C/c1ccc(OC(=O)/C=C/c2ccco2)cc1	-	0	0	50.6	-	0
COc1ccc(/C(N)=N/OC(=O)N2CCOCC2)cc1	-	90	0	0	-	0
S=C(NCc1ccco1)N1CCN(C(c2ccccc2)c2ccccc2)CC1	0	0	0	-	86	0
Cc1cccc2c(N)c3c(nc12)N(C)CC3	0	0	0	0	0	0
COCCNCC(=O)N1c2ccccc2Sc2ccccc21	0	0	-	48	0	0
SMILES	esBAF inh	LMP1 NFkB inh	MITF TRPM1 HTS	Wnt act	Statin myotox sup	TRPM1 prom inh
CCc1cccc(NC(=O)Cn2cc3c(n2)CCCC3)c1	0	0	0	0	0	0
COc1ccc(C(=O)/C(=C\c2ccco2)N2C=CC=CC2=C(C#N)C#N)cc1	0	0	0	0	0	96
CN1c2ccc(C#Cc3cccnc3)cc2[C@H]2[C@H](CCN2C(=O)C2CC2)[C@@H]1CO	0	-	-	-	0	-
c1ccc2c(CCNc3ncnc4nc[nH]c34)cccc2c1	0	0	0	0	85.8	0
O=C(CSc1ccccc1)Nc1ccc2c(c1)OCCO2	54	0	0	33	0	0
O=C(N/N=C(\CC(=O)c1cccs1)C(F)(F)F)c1cccnc1	-	0	0	0	-	0
O=c1[nH]n(-c2ncnc3c2cnn3-c2ccccc2)c(=O)c2ccccc12	-	0	0	-	-	0
COc1ccccc1C(=O)Oc1ccc(C(C)C)cc1	-	0	0	0	-	0
O=C(Nc1ccc2ccccc2n1)c1ccccc1Br	51.7	0	0	35.1	0	0
CC(C)Sc1nc2c(c(=O)[nH]c(=O)n2C)n1Cc1ccc(Cl)cc1	0	0	-	0	149	0
O=C(NC(=O)c1ccccc1)Nc1ccccc1	0	0	0	36	0	0
CC1CN(C(=O)c2ccc(N3CCCCC3)c([N+](=O)[O-])c2)CC(C)O1 (configuration not stated)	0	0	0	-	0	0
Cc1cc(-c2ccc(/C=N/n3cnnc3)o2)c(C)c([N+](=O)[O-])c1	0	0	0	0	0	0
CCN(CCn1cccn1)C(=O)c1cc(COc2ccccc2SC)on1	-	0	0	0	-	0
COc1ccc([C@H]2CC(=O)C=C(c3ccc4c5c(cccc35)CC4)C2)cc1	0	0	0	0	0	0
Cc1cccc(C(=O)Nc2sc3c(c2C#N)CCCCC3)c1	0	0	89	-	0	0
COCCCNC(=O)c1cccn2c(=O)c3cc4ccccc4cc3nc12	0	0	0	-	182	0
Cc1ccc(S(=O)(=O)Nc2cccc3c2O[C@H](CN(C)S(=O)(=O)c2cccs2)[C@H](C)CN([C@H](C)CO)C3=O)cc1	0	-	-	-	0	-
COc1ccc(N2C(=O)c3cccc4c(N(C)CCO)ccc(c34)C2=O)cc1	42.8	0	-	0	0	0
CC(=O)Nc1ccc2c(c1)C(=Nc1cccc(C)c1)c1ccccc1-2	0	0	0	34.3	0	0
OCCN1CCN(CC/C=C2/c3ccccc3Sc3ccc(Cl)cc32)CC1	0	79.5	0	0	0	0
CCCCn1c(O)c(N=Nc2ccccn2)c2ccccc21	-	0	0	-	-	0
Clc1ccc(-n2nnc(-c3cccnc3Cl)n2)cn1	52	0	126	41	0	0
COc1cccc(CN2CCN(C3CSCCSC3)CC2CCO)c1 (configuration not stated)	0	0	0	0	0	0
OC[C@H]1O[C@H](c2nc(-c3nc(-c4cccs4)no3)cs2)C[C@@H]1O	0	-	-	0	0	-
CCOc1ccc(OCCOc2ncnc3ccccc23)cc1	46	0	0	-	0	0
CCOC(=O)C1CCN(C(=O)c2ccc3c(=O)n4nc(Nc5cc(C)ccc5C)sc4nc3c2)CC1	0	0	0	0	0	0
O=C(CSc1ccccn1)c1ccc2c(c1)OCO2	51	0	-	47	0	0

Bioassay records: PubChem, Broad Institute
